The values that follow come from PubChem BioAssay (NCATS).

The structures appear in SMILES notation. Inconclusive results are not listed. Activity calls are given as the source filed them. Unless noted, the call rests on the fitted dose curve; in most records, active means well fitted inhibition curve with a large enough effect; inconclusive means small, poorly fitted or top-dose-only effect; inactive means flat fitted curve, though single readings scatter.

A short description of experiment [1]: S16 Schwann cell PMP22 intronic element beta-lactamase assay (AID 624044; calls by dose curve; further: nearly all actives have a fitted effect of over 15% in size). The essentials: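 Beta-lactamase reporter under a PMP22 intronic regulatory element in stable S16 rat Schwann cells; 24 h compound exposure. 460 nm blue signal normalized between DMSO (0%) and potassium clavulanate, with 535 nm FRET tracking viability; curves classed by r2 and response.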

The subject of another experiment is AA1029. Put plainly: qHTS profiling for inhibitors of Plasmodium falciparum proliferation (AID 504749). Further: nearly all actives have a fitted effect of over 60% in size. Further: potency means the concentration at half of the fitted maximal effect. The settings on record: P. falciparum in erythrocytes, SYBR Green DNA, 72 h; series mostly up to 12.8 µM. In short, it runs like this: (§1)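 In a 72 h erythrocytic culture (37 C, humidified, 5% CO2) at 2.5% hematocrit and 0.3% starting parasitemia, compounds were tested; SYBR Green I in detergent lysis buffer stained parasite DNA overnight.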

Another experiment relates to ATS95. The description is as above. The settings on record: P. falciparum in erythrocytes, SYBR Green DNA, 72 h; series mostly up to 12.8 µM. In short, it runs like this: as §1
The subject of a further experiment is C2A. The description is as above. The settings on record: P. falciparum in erythrocytes, SYBR Green DNA, 72 h; series mostly up to 12.8 µM. The essentials: as §1
The next experiment concerns CP191. Described as above. The settings on record: P. falciparum in erythrocytes, SYBR Green DNA, 72 h; series mostly up to 12.8 µM. The essentials:
as §1

The next experiment concerns CP192. The description is as above. The settings on record: P. falciparum in erythrocytes, SYBR Green DNA, 72 h; series mostly up to 12.8 µM. In short, it runs like this:
as §1

Another experiment relates to CP238. Described as above. The settings on record: P. falciparum in erythrocytes, SYBR Green DNA, 72 h; series mostly up to 12.8 µM. In short, it runs like this: as §1
The test system of a further experiment is CP252. The experiment is described as above. The settings on record: P. falciparum in erythrocytes, SYBR Green DNA, 72 h; series mostly up to 12.8 µM. In short, it runs like this:
as §1

The next experiment deals with CP256. Described as above. The settings on record: P. falciparum in erythrocytes, SYBR Green DNA, 72 h; series mostly up to 12.8 µM. In short, it runs like this:
as §1

The subject of another experiment is CP262. Described as above. The settings on record: P. falciparum in erythrocytes, SYBR Green DNA, 72 h; series mostly up to 12.8 µM. In short, it runs like this: as §1
The subject of another experiment is CP305. The description is as above. The settings on record: P. falciparum in erythrocytes, SYBR Green DNA, 72 h; series mostly up to 12.8 µM. In short, it runs like this:
as §1

A further experiment relates to CP329. Described as above. The settings on record: P. falciparum in erythrocytes, SYBR Green DNA, 72 h; series mostly up to 12.8 µM. The essentials: as §1
In the next experiment the test system is ECU. Described as above. The settings on record: P. falciparum in erythrocytes, SYBR Green DNA, 72 h; series mostly up to 12.8 µM. The essentials:
as §1

In another experiment the test system is FAB9. The experiment is described as above. The settings on record: P. falciparum in erythrocytes, SYBR Green DNA, 72 h; series mostly up to 12.8 µM. In short, it runs like this: as §1
The test system of the next experiment is JCK. The experiment is described as above. The settings on record: P. falciparum in erythrocytes, SYBR Green DNA, 72 h; series mostly up to 12.8 µM. The essentials: as §1
For a further experiment, the system named is N140. The description is as above. The settings on record: P. falciparum in erythrocytes, SYBR Green DNA, 72 h; series mostly up to 12.8 µM. In short, it runs like this: as §1
The test system of the next experiment is PC15. Described as above. The settings on record: P. falciparum in erythrocytes, SYBR Green DNA, 72 h; series mostly up to 12.8 µM. The essentials: as §1
The subject of another experiment is PC49. Described as above. The settings on record: P. falciparum in erythrocytes, SYBR Green DNA, 72 h; series mostly up to 12.8 µM. The essentials:
as §1

For a further experiment, the system named is TAB109. The experiment is described as above. The settings on record: P. falciparum in erythrocytes, SYBR Green DNA, 72 h; series mostly up to 12.8 µM. The essentials: as §1
For another experiment, the system named is TAB165. Described as above. The settings on record: P. falciparum in erythrocytes, SYBR Green DNA, 72 h; series mostly up to 12.8 µM. In short, it runs like this: as §1

Take `O=C(NC[C@@H](O)CO)c1c(I)c(C(=O)NC[C@@H](O)CO)c(I)c(N(CCO)C(=O)CO)c1I`: the Potency entry (in [1]; with AA1029; in the experiment with ATS95; in the experiment on C2A; with CP191; in the experiment with CP192) was “inactive” throughout. Further, the Potency entry with CP238, in the experiment on CP252, in the experiment on CP256, with CP262, with CP305 and in the experiment on CP329 was “inactive” throughout. Further, the Potency result in the experiment with ECU, in the experiment on FAB9, in the experiment on JCK, with N140, in the experiment with PC15 and in the experiment on PC49 was “inactive” throughout. The Potency entry in the experiment on TAB109 and in the experiment with TAB165 was “inactive” in each case.
For `COc1cc2nc(N3CCN(C(=O)[C@@H]4CCCO4)CC3)nc(N)c2cc1OC`, the Potency entry (in experiment [1]; with AA1029; in the experiment with ATS95; in the experiment on C2A; with CP191; in the experiment on CP192) was “inactive” in each case. The Potency entry with CP238, in the experiment on CP252, in the experiment on CP256, in the experiment with CP262, in the experiment on CP305 and in the experiment on CP329 was “inactive” each time. Moreover, the Potency entry in the experiment on ECU, in the experiment on FAB9, in the experiment on JCK, with N140, with PC15 and with PC49 was “inactive” each time. The Potency result with TAB109 and in the experiment on TAB165 was “inactive” each time.
`CCC(=O)O[C@@H]1[C@H](C)O[C@H](O[C@H]2[C@@H](N(C)C)[C@H](O)[C@@H](O[C@@H]3[C@@H](CC=O)C[C@@H](C)[C@@H](O)/C=C\C=C/C[C@@H](C)OC(=O)C[C@@H](OC(=O)CC)[C@H]3OC)O[C@H]2C)C[C@]1(C)O`: the Potency result (in experiment [1]; in the experiment on ATS95; with C2A; in the experiment on CP191; in the experiment on CP192; with ECU) was “inactive” in each case. Further, the Potency entry in the experiment on FAB9, in the experiment with JCK, with PC15, in the experiment on PC49 and with TAB165 was “inactive” in each case.
Turning to `CC(C)(C)NC[C@H](O)COc1cccc2c1CCC(=O)N2`, the Potency result (in experiment [1]; in the experiment on AA1029; with ATS95; with C2A; in the experiment with CP191; with CP192) was “inactive” in each case. The Potency entry in the experiment on CP238, in the experiment with CP252, in the experiment on CP256, with CP262, with CP305 and in the experiment on CP329 was “inactive” throughout. Moreover, the Potency result with ECU, with FAB9, in the experiment with N140, in the experiment on PC15, with PC49 and with TAB109 was “inactive” each time. Further, the Potency result in the experiment on TAB165 is “inactive”. Also, the Potency in the experiment with JCK was 8.91 µM (active).
Regarding `C=CCOc1ccccc1OC[C@H](O)CNC(C)C`, the Potency result (in experiment [1]; with AA1029; in the experiment with ATS95; with C2A; with CP191; in the experiment on CP192) was “inactive” each time. Besides, the Potency result in the experiment with CP238, in the experiment on CP252, with CP262, in the experiment with CP305, in the experiment on CP329 and with ECU was “inactive” in each case. The Potency entry in the experiment with FAB9, with JCK, in the experiment with N140, in the experiment with PC15, with PC49 and with TAB109 was “inactive” each time.
For the molecule `C#C[C@@]1(O)CC[C@@H]2[C@@H]3CCC4=C(CCC(=O)C4)[C@H]3CC[C@]21C`, the Potency entry in experiment [1] was “inactive”.
For `NC(=O)N[C@H]1NC(=O)NC1=O`, the Potency entry (in experiment [1]; with AA1029; with ATS95; with C2A; in the experiment on CP191; with CP192) was “inactive” each time. Besides, the Potency result with CP238, in the experiment with CP252, with CP256, with CP262, with CP305 and with CP329 was “inactive” in each case. Moreover, the Potency entry with ECU, in the experiment with FAB9, in the experiment on JCK, in the experiment on N140, in the experiment on PC15 and in the experiment on PC49 was “inactive” each time. Further, the Potency entry with TAB109 and in the experiment on TAB165 was “inactive” throughout.
Regarding `C[C@H](Oc1ccccc1)C(=O)N[C@@H]1C(=O)N2[C@@H]1SC(C)(C)[C@@H]2C(=O)O`, the Potency result (in experiment [1]; in the experiment with AA1029; in the experiment with ATS95; in the experiment with C2A; with CP191; in the experiment with CP192) was “inactive” in each case. For the same molecule, the Potency entry in the experiment with CP238, in the experiment with CP252, in the experiment on CP256, in the experiment with CP262, with CP305 and with CP329 was “inactive” throughout. Also, the Potency result in the experiment with ECU, in the experiment on FAB9, in the experiment with JCK, in the experiment on N140, with PC15 and in the experiment on PC49 was “inactive” in each case. The Potency entry in the experiment on TAB109 and in the experiment with TAB165 was “inactive” each time.
Turning to `COc1ccc(C[C@@](C)(N)C(=O)O)cc1OC`, the Potency result (in [1]; with AA1029; in the experiment with ATS95; with C2A; in the experiment on CP191; in the experiment on CP192) was “inactive” throughout. Further, the Potency result with CP238, with CP252, with CP256, in the experiment with CP262, in the experiment on CP305 and with CP329 was “inactive” throughout. For the same molecule, the Potency entry in the experiment with ECU, with FAB9, in the experiment on JCK, with N140, with PC15 and with PC49 was “inactive” in each case. Further, the Potency entry in the experiment on TAB109 and in the experiment with TAB165 was “inactive” throughout.
With `C=CCN1C(=CCO)[C@H]2C[C@H]3[C@@H]1CC[C@@]31c3ccccc3N3C=C4[C@@H]5N(/C=C/2[C@H]31)c1ccccc1[C@]51CC[C@H]2[C@H]1C[C@@H]4/C(=C/CO)N2CC=C`, the Potency result (in experiment [1]; in the experiment on AA1029; in the experiment with ATS95; with C2A; with CP191; with CP192) was “inactive” in each case. The Potency result with CP238, in the experiment with CP252, with CP256, with CP262, in the experiment with CP305 and with CP329 was “inactive” each time. In addition, the Potency entry with ECU, with FAB9, with JCK, with N140, with PC15 and in the experiment on PC49 was “inactive” throughout. Also, the Potency result in the experiment with TAB109 and in the experiment with TAB165 was “inactive” throughout.
As to `CO[C@H]1[C@H](O[C@H]2O[C@@H](C)[C@@H](O[C@@H]3C[C@](C)(O)[C@H](OC(=O)CC(C)C)[C@H](C)O3)[C@@H](N(C)C)[C@@H]2O)[C@@H](CC=O)C[C@@H](C)[C@@H](O)/C=C\C=C/C[C@@H](C)OC(=O)C[C@H]1OC(C)=O`, the Potency result (in experiment [1]; in the experiment with FAB9; in the experiment on JCK; with PC49) was “inactive” in each case. Besides, the Potency in the experiment with CP256 was 2 µM (active); in the experiment on CP262 it was 2.28 µM (active); in the experiment on TAB109 it was 1 µM (active).
Take `NS(=O)(=O)c1cc2c(cc1Cl)N[C@@H](CC1CCCC1)NS2(=O)=O`: the Potency entry with AA1029, in the experiment on ATS95, in the experiment on C2A, in the experiment on CP191, in the experiment on CP192 and in the experiment on CP238 was “inactive” each time. Further, the Potency result in the experiment on CP252, in the experiment with CP256, in the experiment with CP262, in the experiment on CP305, in the experiment with CP329 and in the experiment on ECU was “inactive” in each case. Besides, the Potency result in the experiment with FAB9, in the experiment with JCK, in the experiment on N140, with PC15, with TAB109 and in the experiment with TAB165 was “inactive” each time.
